# Results published in PubChem BioAssay (EPA / NIEHS).
# Some structures have more than one record in an assay (separate samples or runs), and their calls can disagree. Calls of active or inactive are those of the source. Rule for the calls: active = hit-call score of the fitted dose curve at least 0.9, where 1 is the maximum; inactive = score below 0.9.
# Test: ATG_PPRE_CIS: Attagene CIS-FACTORIAL HepG2 Assay for human Peroxisome Proliferator-activated Response Element (PPRE) (AID 2282958)
# Conditions: HepG2 PPRE cis-element reporter, Attagene transcription factor profiling; actives raise or lower the signal
# Method: ATG_CIS is a cell-based, multiplexed-readout assay that uses HepG2, a human liver cell line, with measurements taken at 24 hours after chemical dosing in a 24-well plate.ATG_PPRE_CIS is one of 52 assay component(s) measured or calculated from the ATG_CIS assay. It is designed to make measurements of mRNA induction, a form of inducible reporter, as detected with fluorescence intensity signals by Reverse transcription polymerase chain reaction (RT-PCR) and Capillary electrophoresis technology.Data from the assay component ATG_PPRE_CIS was analyzed into 1 assay endpoint. This assay endpoint, ATG_PPRE_CIS, was analyzed with bidirectional fitting relative to DMSO as the negative control and baseline of activity. Using a type of inducible reporter, measures of mRNA for gain or loss-of-signal activity can be used to understand the reporter gene at the transcription factor-level as they relate to the gene PPARA and PPARD and PPARG. Furthermore, this assay endpoint can be referred to as a primary readout, because this assay has produced multiple assay endpoints where this one serves a reporter gene function. To generalize the intended target to other relatable targets, this assay endpoint is annotated to the nuclear receptor intended target family, where the subfamily is non-steroidal.
# Human liver HepG2 cells are transiently transfected with multiple reporter transcription units (MRTUs) in 6-well plates using FuGene 6 reagent (Roche; 3 ml FuGene/1 mg DNA). The MRTU constructs are regulated by a cis-regulating element (promoter). […] A major difference between the CIS and TRANS system is that in CIS activities of endogenous TFs are measured, whereas the TRANS assay evaluates changes in activities of exogenous, chimeric NR-Gal4 proteins. […] At the end of 24 hour incubation, total RNA was isolated using TriZol reagent (Invitrogen). The isolated RNA is then reverse-transcribed using oligo(dT) primer and Mo-MLV reverse transcriptase (Invitrogen) with DNAse I (Ambion) treatment for 30 min. The one-tenth of the produced cDNA was amplified by PCR using Taq DNA polymerase (Invitrogen) and two reporter sequence-specific primers. The PCR products were fluorescently labeled by primer extension with 6-arboxyfluorescein (6-FAM) 5'-labeled reporter sequence-specific primer (2 min at 95 C, 20 s at 68 C and 10 min at 72 C) and these products were digested with 5U of HpaI (New England Biolabs) for 2h at 37 C. The fragments were purified using Qiaquick PCR columns (Qiagen), analyzed on an ABI 3130xL genetic analyzer (Applied Biosystems) with peak positions identified by using a set of X-rhodamine (ROX)-labeled MapMarker1000 molecular weight standards (BioVentures). The raw capillary electrophoresis data was processed using Attagraph software (Attagene).
Structure (SMILES),outcome,AC50
C=CCOCC(CO)(CO)CO,inactive,
Cc1cc(C(C)(C)C)c(O)c(C(C)(C)C)c1,inactive,11.9 µM (active)
CNNCc1ccc(C(=O)NC(C)C)cc1,inactive,
CCO[Si](C)(C)OCC,inactive,
CC(C)c1c(C(=O)Nc2ccccc2)c(-c2ccccc2)c(-c2ccc(F)cc2)n1CC[C@@H](O)C[C@@H](O)CC(=O)O,inactive,
O=C(F)C(F)(F)C(F)(F)C(F)(F)C(F)F,inactive,
CCCCCCc1ccc(N)cc1,inactive,
CCC(=O)O,inactive,
FC(F)(F)N1C(F)(F)C(F)(F)OC(F)(F)C1(F)F,inactive,
Oc1ccc(Cc2ccccc2O)cc1,inactive,
C/C=C/C(=O)C1=C(C)CCCC1(C)C,inactive,
CCc1ccccc1O,inactive,
CCCCCCCCCCCC[N+](C)(C)Cc1ccccc1,inactive,
OCC(F)(F)C(F)(F)C(F)(F)C(F)(F)C(F)(F)C(F)(F)C(F)(F)C(F)(F)C(F)(F)C(F)(F)C(F)(F)F,inactive,
CCOC(C)=O,inactive,
CCCCCCCCCCCCOC(=O)c1cc(O)c(O)c(O)c1,inactive,
C=CC(=O)OCC(CO)(COCC(COC(=O)C=C)(COC(=O)C=C)COC(=O)C=C)COC(=O)C=C,inactive,
C[N+](C)(CCCNS(=O)(=O)CCC(F)(F)C(F)(F)C(F)(F)C(F)(F)C(F)(F)C(F)(F)F)CC(=O)[O-],inactive,
COc1cccc(O)c1,inactive,
CCCCCCCCCCCC(=O)O,inactive,

Structure (SMILES),outcome,AC50
Oc1c(Cl)ccc(Cl)c1Cl,,40.4 µM (active)
CCCCCCCCCCCCCCCC(=O)OC,inactive,
OCC1CCC(CO)CC1 (stereo not given),inactive,
FC(F)(F)C1(F)C(F)(F)C(F)(F)C(F)(F)C1(F)F,inactive,
C[C@]12CC[C@@H]3c4ccc(O)cc4CC[C@H]3[C@@H]1C[C@@H](O)[C@@H]2O,inactive,
CCCCCCCC(OC)OC,inactive,
FC1(F)C=CC(F)(F)C1(F)F,inactive,
O=C(c1cc(O)c(O)c(O)c1)c1ccc(O)c(O)c1O,inactive,
CCN(CC)CC,inactive,
O=C1OC(=O)C(F)(F)C1(F)F,inactive,
c1ccc2c(c1)CCC2,inactive,
CCCCCCCCCCCC(=O)NCCCN(C)C,inactive,
CCOC=C(C(=O)OCC)C(=O)OCC,inactive,
CC(C)[C@@H]1CC[C@@H](C)C[C@H]1O,inactive,
O=C1c2ccccc2C(=O)c2c(O)c(O)cc(O)c21,inactive,
COC(O)c1ccccc1 (stereo not given),inactive,
Cc1cccc2c1ccc1ccccc12,inactive,
CC(C)(C)c1ccc(O)c(O)c1,inactive,
CCCCC(CC)C(=O)O (stereo not given),inactive,
